Results from PubChem BioAssay.
The source made the active and inactive calls.

Assays:
[1] = system: Plasmodium falciparum Sir2 (PF13_0152, Sir2A); test: pfSir2 binders on small-molecule microarrays, primary screen, biochemical, small-molecule microarray, 635 nm fluorescence (AID 1098); settings: small-molecule microarray binding, fluorescence 635 nm; higher = more signal;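 note: score merges spot fluorescence intensity with its signal-to-noise ratio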
[2] = small-molecule microarray binders of probe aDKK1, primary screen, biochemical, biotinylated probe, 635/667 nm fluorescence (AID 1099); settings: higher = more signal;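 note: score merges 667nm spot fluorescence with signal to noise across triplicate slides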
[3] = small-molecule microarray binders of probe aCHRDL2, primary screen, biochemical, biotinylated probe, 635/667 nm fluorescence (AID 1100); settings: higher = more signal
[4] = splicing luciferase reporter signal modulators, primary screen, spliceosome inhibition project, cell-based, HEK293, splice +/- reporter (AID 1101); settings: luminescence, 24 h, higher = more signal, called active from +8 up or from −8 down;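 note: HEK293 cells carrying a splicing-competent luciferase reporter gene; test concentration not given here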
[5] = molecular target: Fibroblast growth factor 10 (Homo sapiens) (UniProt O15520); test: FGF10 binders on small-molecule microarrays, primary screen, biochemical, small-molecule microarray, 635 nm fluorescence (AID 1102); settings: FGF10 binding, fluorescence 635 nm, higher = more signal
[6] = system: glycogen synthase kinase-3 (GSK3A per assay name; protocol says GSK3B); test: GSK3 binders on small-molecule microarrays, primary screen, biochemical, small-molecule microarray, 635 nm fluorescence, GSK3A (AID 1103); settings: small-molecule microarray binding, fluorescence 635 nm; higher = more signal; note: the record names both GSK3A and GSK3B
[7] = molecular target: Epidermal growth factor receptor (Homo sapiens) (UniProt P00533); test: EGFR binders on small-molecule microarrays, primary screen, biochemical, small-molecule microarray, 635 nm fluorescence (AID 1104); settings: EGFR binding, higher = more signal;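 note: score merges 667 nm emission intensity with spot signal to noise over triplicate slides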
[8] = molecular target: Follistatin-related protein 3 (Homo sapiens) (UniProt O95633); test: FSTL3 binders on small-molecule microarrays, primary screen, biochemical, small-molecule microarray, 635 nm fluorescence (AID 1105); settings: FSTL3 binding, higher = more signal;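 note: score merges emission near 667 nm and signal to noise per printed spot across three slides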
[9] = molecular target: Dickkopf-related protein 1 (Homo sapiens) (UniProt O94907); test: DKK1 binders on small-molecule microarrays, primary screen, biochemical, small-molecule microarray, 635 nm fluorescence scan (AID 1106); settings: DKK1 binding, higher = more signal;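 note: score merges emission near 667 nm with signal to noise over three replicate slides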
[10] = system: Inhibin beta A chain (activin A); test: INHBA (activin A) binders on microarrays, primary screen, biochemical, small-molecule microarray, 635 nm fluorescence scan (AID 1107); settings: small-molecule microarray binding, higher = more signal;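 note: mouse activin A protein probed at 4.33 µg/mL on printed slides; score merges bound-protein fluorescence near 667 nm with spot signal-to-noise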
[11] = system: Human papillomavirus type 1a protein E7 (residues 44-93); test: HPV1a E7 fragment binders on microarrays, primary screen, biochemical, small-molecule microarray, residues 44-93, 635 nm fluorescence (AID 1108); settings: small-molecule microarray binding, fluorescence 635 nm; higher = more signal;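 note: E7 fragment applied at 1 µg/mL in TBST for 1 h at 4 C; score combines spot fluorescence with its signal to noise ratio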
[12] = modulators of HCV replicon luciferase signal, primary screen, HCV replication inhibitor project, Huh7 cells, luciferase reporter (AID 1109); settings: 48 h, higher = more signal;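 note: huh7 hepatoma cells harbouring a luciferase neomycin HCV replicon reporter; luciferase luminescence as measure of HCV replicon replication; test concentration not given here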
[13] = molecular target: Left-right determination factor 2 (Homo sapiens) (UniProt O00292); test: LEFTY2 binders on small-molecule microarrays, primary screen, biochemical, small-molecule microarray, 635 nm fluorescence scan (AID 1110); settings: LEFTY2 binding, higher = more signal
[14] = molecular target: Calmodulin-1 (Homo sapiens) (UniProt P0DP23); test: CALM1 binders on microarrays, EGTA buffer, profiling panel, biochemical, small-molecule microarray, Cy5-labelled CALM1 (AID 1111); settings: Cy5-CALM1 binding fluorescence, higher = more signal;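 note: labelled calmodulin applied in Tris saline Tween buffer holding calcium plus EGTA and DTT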
[15] = molecular target: Calmodulin-1 (Homo sapiens) (UniProt P0DP23); test: calcium-bound CALM1 binders on microarrays, profiling panel, artefact control for SMM control-protein annotation, biochemical, small-molecule microarray, Cy5-labelled CALM1, plus calcium (AID 1112); settings: Cy5-CALM1 binding fluorescence, higher = more signal;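 note: score merges spot fluorescence with signal to noise from triplicate slides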
[16] = small-molecule microarray binders of probe aWnt5a, primary screen, biochemical, biotinylated probe, 635/667 nm fluorescence (AID 1113); settings: higher = more signal;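 note: score merges 667 nm fluorescence intensity with signal-to-noise per printed feature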
[17] = small-molecule microarray binders of probe aShh, primary screen, biochemical, biotinylated probe, 635/667 nm fluorescence (AID 1114); settings: higher = more signal;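 note: probe is biotin-labelled aShh protein from a stem cell growth factor screen; measures binding of labelled protein to compounds printed on the slide; score merges feature fluorescence at 667 nm with signal-to-noise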
[18] = small-molecule microarray binders of probe aNog, primary screen, biochemical, biotinylated probe, 635/667 nm fluorescence (AID 1115); settings: higher = more signal;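 note: probe is biotinylated aNog protein used at 0.15 µg/mL for 1 h at 4 C; z-score combines 667 nm fluorescence of each spot with its signal to noise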
[19] = molecular target: Torsin-1A-interacting protein 1 (Homo sapiens) (UniProt Q5JTV8); test: LAP1 binders from COS7 cell lysate, primary screen, small-molecule microarray, 635/667 nm fluorescence (AID 1116); settings: COS7-hLAP1 lysate binding, 635 nm fluorescence, higher = more signal
[20] = molecular target: Alpha-bungarotoxin (Bungarus multicinctus) (UniProt P60615); test: alpha-bungarotoxin binders on microarray, profiling panel, artefact control for SMM control protein annotation, biochemical, small-molecule microarray, Alexa647 label, 635/667 nm fluorescence (AID 1117); settings: alpha-BTX-A647 binding fluorescence, higher = more signal
Chain of Alpha-bungarotoxin (Bungarus multicinctus) (P60615 whole entry, looked up): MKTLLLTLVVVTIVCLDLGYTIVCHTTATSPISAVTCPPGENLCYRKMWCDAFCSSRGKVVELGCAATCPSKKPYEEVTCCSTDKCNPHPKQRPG

Chain of Follistatin-related protein 3 (Homo sapiens) (O95633 whole entry, looked up): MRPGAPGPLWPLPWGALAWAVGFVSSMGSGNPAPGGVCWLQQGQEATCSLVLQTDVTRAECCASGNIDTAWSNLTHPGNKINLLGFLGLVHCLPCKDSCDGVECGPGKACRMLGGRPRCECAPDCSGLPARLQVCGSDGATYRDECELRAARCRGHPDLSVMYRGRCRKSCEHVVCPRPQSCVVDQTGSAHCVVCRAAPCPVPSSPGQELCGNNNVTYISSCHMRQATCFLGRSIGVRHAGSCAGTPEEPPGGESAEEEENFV
Chain of Fibroblast growth factor 10 (Homo sapiens) (O15520 whole entry, looked up): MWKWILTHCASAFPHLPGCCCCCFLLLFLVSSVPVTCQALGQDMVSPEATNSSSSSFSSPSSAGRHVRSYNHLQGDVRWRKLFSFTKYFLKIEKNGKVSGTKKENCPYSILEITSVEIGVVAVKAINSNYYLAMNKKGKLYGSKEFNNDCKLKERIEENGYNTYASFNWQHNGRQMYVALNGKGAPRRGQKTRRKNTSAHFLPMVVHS
Chain of Left-right determination factor 2 (Homo sapiens) (O00292 whole entry, looked up): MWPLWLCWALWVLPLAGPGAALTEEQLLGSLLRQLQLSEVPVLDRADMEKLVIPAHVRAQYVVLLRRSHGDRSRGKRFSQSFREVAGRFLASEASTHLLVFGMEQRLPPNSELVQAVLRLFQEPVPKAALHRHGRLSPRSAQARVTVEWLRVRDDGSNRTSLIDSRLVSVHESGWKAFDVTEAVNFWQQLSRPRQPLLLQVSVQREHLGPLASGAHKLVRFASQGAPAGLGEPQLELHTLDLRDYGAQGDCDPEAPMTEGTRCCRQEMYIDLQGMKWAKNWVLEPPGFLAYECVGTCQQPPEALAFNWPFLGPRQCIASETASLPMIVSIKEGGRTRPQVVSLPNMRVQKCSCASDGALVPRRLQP
Chain of Dickkopf-related protein 1 (Homo sapiens) (O94907 whole entry, looked up): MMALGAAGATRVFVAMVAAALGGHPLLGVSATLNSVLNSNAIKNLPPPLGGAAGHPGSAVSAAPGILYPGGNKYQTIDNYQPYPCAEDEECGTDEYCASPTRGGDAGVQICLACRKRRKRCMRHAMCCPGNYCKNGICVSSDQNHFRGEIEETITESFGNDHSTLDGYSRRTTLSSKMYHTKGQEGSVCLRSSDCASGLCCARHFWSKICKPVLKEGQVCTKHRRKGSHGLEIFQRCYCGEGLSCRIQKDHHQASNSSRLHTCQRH
Chain of Epidermal growth factor receptor (Homo sapiens) (P00533 whole entry, looked up): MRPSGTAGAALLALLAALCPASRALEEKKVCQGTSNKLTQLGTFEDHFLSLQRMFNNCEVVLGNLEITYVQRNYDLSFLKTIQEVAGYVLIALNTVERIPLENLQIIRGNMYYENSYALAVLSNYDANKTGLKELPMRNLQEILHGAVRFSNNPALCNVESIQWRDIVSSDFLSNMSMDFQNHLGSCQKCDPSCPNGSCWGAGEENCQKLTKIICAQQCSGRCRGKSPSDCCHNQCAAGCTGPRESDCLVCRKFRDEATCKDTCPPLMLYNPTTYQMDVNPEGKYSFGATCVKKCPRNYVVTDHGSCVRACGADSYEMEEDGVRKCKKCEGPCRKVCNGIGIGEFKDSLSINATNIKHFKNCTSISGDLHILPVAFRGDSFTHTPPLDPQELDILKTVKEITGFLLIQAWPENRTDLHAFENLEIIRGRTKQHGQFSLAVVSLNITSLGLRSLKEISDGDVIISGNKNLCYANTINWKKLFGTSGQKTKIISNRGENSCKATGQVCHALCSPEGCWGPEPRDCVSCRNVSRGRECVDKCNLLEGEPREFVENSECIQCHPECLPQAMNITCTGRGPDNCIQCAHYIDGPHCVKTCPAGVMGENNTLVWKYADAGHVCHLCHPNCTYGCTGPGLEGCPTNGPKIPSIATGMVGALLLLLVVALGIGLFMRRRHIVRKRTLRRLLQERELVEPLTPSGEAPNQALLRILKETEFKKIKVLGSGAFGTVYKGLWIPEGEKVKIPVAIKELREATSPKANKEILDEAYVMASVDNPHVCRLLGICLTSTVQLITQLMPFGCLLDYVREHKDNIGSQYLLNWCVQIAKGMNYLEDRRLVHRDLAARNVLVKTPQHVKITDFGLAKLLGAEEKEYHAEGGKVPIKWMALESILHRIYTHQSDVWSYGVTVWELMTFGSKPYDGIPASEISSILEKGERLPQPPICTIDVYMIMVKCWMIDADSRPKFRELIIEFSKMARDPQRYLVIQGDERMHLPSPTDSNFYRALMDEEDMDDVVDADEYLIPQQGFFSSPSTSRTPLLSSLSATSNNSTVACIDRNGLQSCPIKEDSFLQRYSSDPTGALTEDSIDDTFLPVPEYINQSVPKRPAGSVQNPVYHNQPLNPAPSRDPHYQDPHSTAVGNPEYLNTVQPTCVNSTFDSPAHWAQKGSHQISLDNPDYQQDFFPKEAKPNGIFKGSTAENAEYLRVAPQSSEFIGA
Chain of Torsin-1A-interacting protein 1 (Homo sapiens) (Q5JTV8 whole entry, looked up): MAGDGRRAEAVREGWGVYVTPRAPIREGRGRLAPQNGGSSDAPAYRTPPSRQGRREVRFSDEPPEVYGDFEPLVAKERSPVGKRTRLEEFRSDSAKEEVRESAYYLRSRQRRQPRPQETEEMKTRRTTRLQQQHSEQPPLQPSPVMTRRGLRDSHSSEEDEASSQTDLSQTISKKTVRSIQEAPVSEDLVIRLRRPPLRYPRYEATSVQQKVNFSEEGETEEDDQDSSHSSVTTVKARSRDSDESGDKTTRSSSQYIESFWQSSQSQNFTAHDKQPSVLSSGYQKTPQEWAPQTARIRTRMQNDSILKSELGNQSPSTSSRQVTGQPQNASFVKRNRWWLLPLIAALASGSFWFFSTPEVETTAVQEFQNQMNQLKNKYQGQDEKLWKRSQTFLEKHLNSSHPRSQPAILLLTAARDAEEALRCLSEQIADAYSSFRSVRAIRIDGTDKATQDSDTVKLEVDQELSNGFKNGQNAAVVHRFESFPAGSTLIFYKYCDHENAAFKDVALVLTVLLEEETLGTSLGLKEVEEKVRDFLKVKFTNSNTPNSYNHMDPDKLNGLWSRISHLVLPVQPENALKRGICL

| SMILES | composite z-score [1] | composite z-score [2] | composite z-score [3] | z-score [4] | composite z-score [5] | composite z-score [6] | composite z-score [7] | composite z-score [8] | composite z-score [9] | composite z-score [10] | composite z-score [11] | z-score [12] | composite z-score [13] | composite z-score [14] | composite z-score [15] | composite z-score [16] | composite z-score [17] | composite z-score [18] | composite z-score [19] | composite z-score [20] |
| --- | --- | --- | --- | --- | --- | --- | --- | --- | --- | --- | --- | --- | --- | --- | --- | --- | --- | --- | --- | --- |
| C[N+](C)(C)CCCCCCNC(=O)[C@H]1C[C@H]2C(=O)N[C@@H](Cc3ccccc3)C(=O)N2[C@H]1c1cccc(OCCO)c1 | 1.65 | -0.0429 | 0.0593 | 0.264 (inactive) | 0.985 | 1.23 | 0.227 | 1.09 | 0.707 | 0.279 | 0.658 | 0.487 | 0.642 | -0.96 | -1.03 | -0.184 | -0.243 | -0.234 | 0.944 | -0.049 |
| C#CCN1[C@H](/C=C/C2CC2)[C@H](Cc2ccccc2)OC(=O)[C@@H]1Cc1ccccc1 | 1.16 | -0.411 | -0.507 | 0.23 (inactive) | 0.294 | 0.109 | 0.323 | 0.326 | 0.428 | 0.849 | -0.306 | -2.87 | 0.294 | -0.707 | -0.414 | -0.164 | -0.0066 | -0.401 | 0.0223 | 0.106 |
| COc1ccc(-c2cc3c(c(Cc4ccccc4)n2)[Si](C(C)C)(C(C)C)OC3)cn1 | 0.409 | 0.0847 | -0.386 | -0.267 (inactive) | -0.156 | -0.949 | 0.343 | -0.139 | 0.085 | 0.256 | -0.864 | -0.421 | -0.0979 | -0.646 | 0.0817 | -0.13 | -0.0849 | -0.0855 | -0.0516 | -0.26 |
| NC(=O)NCC#Cc1ccc2c(c1)[C@]1(C(=O)N2)[C@H](C(=O)O)[C@H]2C(=O)O[C@H](c3ccccc3)[C@H](c3ccccc3)N2[C@@H]1c1ccc(O)cc1 | 0.783 | 1.18 | 1.24 | 0.72 (inactive) | 0.295 | -0.576 | -0.16 | 1.28 | 0.181 | 1.25 | 0.443 | -0.539 | -0.317 | 1.6 | 0.717 | 0.216 | 0.346 | 1.61 | 0.412 | 1.5 |
| CCOC(=O)C1=C[C@@H](C(C)C)N(S(=O)(=O)c2ccc(C)cc2)[C@H]1c1ccccc1F | 0.906 | 0.398 | 0.603 | 1.2 (inactive) | 0.668 | 0.791 | 0.6 | 0.965 | 0.336 | 0.442 | 1.34 | -2.04 | 0.605 | 1.74 | 0.0462 | -0.001 | 0.116 | 0.541 | 1.08 | 1.39 |
| CC(C)(C)OC(=O)CC[C@@]1(C(=O)N2CCCCC2)N=C(c2ccc(OCCCO)cc2)O[C@@H]1c1ccccc1 | 1.74 | 0.555 | 0.452 | 0.0826 (inactive) | 1.46 | 1.3 | 0.197 | 0.858 | -0.219 | 0.6 | 1.44 | -1.49 | 0.0209 | 1.72 | -0.0506 | 0.168 | 0.476 | 0.414 | 0.774 | 0.873 |
| COCCCNC(=O)[C@@]1(Cc2ccccc2)N=C(c2ccc(OCCCO)cc2)O[C@H]1c1ccccc1CN=[N+]=[N-] | 0.47 | 1.09 | 1.32 | -0.469 (inactive) | 0.807 | 1.28 | -0.105 | 0.859 | -0.172 | 0.384 | 0.596 | -2.86 | 0.0508 | 2.14 | 0.451 | 0.0445 | 0.496 | 1.36 | 2.35 | 2.23 |
| CC1CC/C=C\[C@H]2OC34C=CCN(Cn5nnc6ccccc65)C(=O)[C@H]3N(CCCCCO)C(=O)[C@@H]4C2C(=O)O1 (stereo not given in full) | 0.285 | -0.415 | 0.598 | 0.271 (inactive) | -1.26 | -1.32 | -0.494 | -0.186 | -1.27 | -0.318 | -1.05 | 0.814 | -1.54 | -0.881 | 0.0455 | -0.197 | -0.283 | 0.558 | -0.722 | -1.3 |
| NCCCCCNC(=O)[C@H]1C[C@H]2C(=O)N3CCC[C@H]3C(=O)N2[C@H]1c1ccc(O)cc1 | 0.94 | 1.63 | 0.684 | -0.391 (inactive) | 1.01 | 1.28 | 0.781 | 1.34 | 1.24 | 1.12 | 1.39 | -0.0865 | 0.84 | 1.99 | 1.13 | 0.212 | 0.264 | 1.19 | 1.07 | 1.1 |
| O=C1OCCC=C[C@H]2OC34C=CCN(CCN5CCOCC5)C(=O)[C@H]3N(CCCCCO)C(=O)[C@@H]4C12 (stereo not given in full) | 1.44 | -0.235 | -0.111 | -0.78 (inactive) | -0.35 | 0.454 | -0.509 | -0.379 | -0.041 | -0.309 | 0.57 | 0.305 | -0.529 | 0.667 | -0.836 | -0.147 | -0.237 | -0.103 | 2.24 | 1.88 |
